# Activity calls are given as the source filed them.
# Columns and labels:
# [1] = E. coli DRC41 culture turbidity changes, primary screen, E. coli filamentation inducer project, strain DRC41, OD650, 48 h (AID 1152);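 note: E. coli MC1000 strain DRC41 lacking acrAB efflux pump and sulA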; conditions: E. coli DRC41 (acrAB sulA), higher = more signal, called active from +8 up or from −8 down
# [2] = small-molecule binders of probe aLefty1, primary screen, biochemical, small-molecule microarray, 635/667 nm fluorescence (AID 1153); conditions: higher = more signal;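 note: score merges spot fluorescence with signal-to-noise ratio from the scanned slide images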
# [3] = PSAC antagonists in infected red cells, primary screen, cell-based, P. falciparum Indochina, OD700, 1 h (AID 1154); conditions: P. falciparum Indochina infected RBC osmotic lysis, higher = more signal, called active from +8 up or from −8 down
# [4] = PSAC antagonists in infected red cells, primary screen, cell-based, P. falciparum Indochina, OD700, 2 h (AID 1155);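 note: lysis reports solute entry through the parasite surface anion channel PSAC; channel blockers reduce lysis of infected cells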; conditions: P. falciparum Indochina infected erythrocytes, osmotic lysis OD700; higher = more signal, called active from +8 up or from −8 down
# [5] = osmotic lysis modulators in infected erythrocytes, primary screen, PSAC antagonist project, cell-based, P. falciparum Indochina, OD700, 3 h (AID 1156); conditions: higher = more signal, called active from +8 up or from −8 down
# [6] = PSAC antagonists in infected red cells, primary screen, cell-based, P. falciparum Indochina, OD700, 18 h (AID 1157); conditions: P. falciparum Indochina infected erythrocytes, osmotic lysis OD700, 18 h; higher = more signal, called active from +8 up or from −8 down
# [7] = modulators of S6 phosphorylation in cells, primary screen, cell-based, A549, cytoblot, luminescence, serum-stimulated (AID 1158); conditions: A549 phospho-S6 cytoblot, 5 h, higher = more signal;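 note: serum-stimulated A549 lung adenocarcinoma cells; signal is phosphorylated S6 detected by cytoblot immunostaining with HRP secondary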
# [8] = biological target: NADPH oxidase 2 (Homo sapiens) (UniProt P04839); assay: NOX2-dependent H2O2 signal modulators, primary screen, NOX inhibitor project, cell-based, HEK293-NOX2, PMA-stimulated, Amplex Red fluorescence (AID 1159); conditions: 45 min, higher = more signal, called active from +8 up or from −8 down; note: test concentration not given here
# Sequence of NADPH oxidase 2 (Homo sapiens) (P04839 whole entry, looked up): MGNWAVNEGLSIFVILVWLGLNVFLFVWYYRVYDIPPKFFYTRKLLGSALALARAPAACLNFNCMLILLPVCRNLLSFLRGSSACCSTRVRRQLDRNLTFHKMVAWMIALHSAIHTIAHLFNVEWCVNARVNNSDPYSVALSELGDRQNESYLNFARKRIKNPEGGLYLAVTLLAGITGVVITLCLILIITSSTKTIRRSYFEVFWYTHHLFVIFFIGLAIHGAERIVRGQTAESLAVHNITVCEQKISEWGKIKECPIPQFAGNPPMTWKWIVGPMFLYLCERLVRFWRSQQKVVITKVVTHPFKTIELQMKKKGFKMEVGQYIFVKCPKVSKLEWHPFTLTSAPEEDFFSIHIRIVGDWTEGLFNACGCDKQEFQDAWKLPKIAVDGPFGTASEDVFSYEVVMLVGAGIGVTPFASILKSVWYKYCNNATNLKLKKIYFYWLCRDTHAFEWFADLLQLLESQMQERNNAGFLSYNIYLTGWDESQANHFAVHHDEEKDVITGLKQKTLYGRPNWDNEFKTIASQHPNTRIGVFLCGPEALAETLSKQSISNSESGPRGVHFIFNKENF
# [9] = biological target: NADPH oxidase 4 (Homo sapiens) (UniProt Q9NPH5); assay: NOX4-dependent H2O2 signal modulators, primary screen, NOX inhibitor project, cell-based, HEK293-NOX4, tetracycline-induced, Amplex Red fluorescence (AID 1160); conditions: 45 min, higher = more signal, called active from +8 up or from −8 down
# Sequence of NADPH oxidase 4 (Homo sapiens) (Q9NPH5 whole entry, looked up): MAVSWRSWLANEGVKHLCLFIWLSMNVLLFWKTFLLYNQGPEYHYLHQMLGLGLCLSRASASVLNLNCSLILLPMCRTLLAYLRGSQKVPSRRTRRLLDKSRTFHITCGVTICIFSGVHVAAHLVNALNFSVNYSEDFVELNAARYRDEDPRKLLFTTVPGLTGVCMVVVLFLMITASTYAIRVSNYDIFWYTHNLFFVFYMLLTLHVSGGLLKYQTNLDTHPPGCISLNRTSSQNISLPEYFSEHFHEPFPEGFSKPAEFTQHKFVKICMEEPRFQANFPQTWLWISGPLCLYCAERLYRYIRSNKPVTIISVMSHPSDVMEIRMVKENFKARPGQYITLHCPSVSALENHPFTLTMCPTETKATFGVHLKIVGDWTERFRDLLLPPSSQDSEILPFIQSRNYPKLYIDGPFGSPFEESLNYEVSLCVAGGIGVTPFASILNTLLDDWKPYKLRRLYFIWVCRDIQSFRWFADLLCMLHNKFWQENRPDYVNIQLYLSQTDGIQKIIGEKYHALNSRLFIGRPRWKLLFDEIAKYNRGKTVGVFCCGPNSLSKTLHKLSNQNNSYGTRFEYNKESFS
# [10] = biological target: NADPH oxidase 5 (Homo sapiens) (UniProt Q96PH1); assay: NOX5-dependent H2O2 signal modulators, primary screen, NOX inhibitor project, cell-based, HEK293-NOX5, Amplex Red fluorescence (AID 1161); conditions: HEK293-NOX5, ionomycin, 45 min, higher = more signal
# Sequence of NADPH oxidase 5 (Homo sapiens) (Q96PH1 whole entry, looked up): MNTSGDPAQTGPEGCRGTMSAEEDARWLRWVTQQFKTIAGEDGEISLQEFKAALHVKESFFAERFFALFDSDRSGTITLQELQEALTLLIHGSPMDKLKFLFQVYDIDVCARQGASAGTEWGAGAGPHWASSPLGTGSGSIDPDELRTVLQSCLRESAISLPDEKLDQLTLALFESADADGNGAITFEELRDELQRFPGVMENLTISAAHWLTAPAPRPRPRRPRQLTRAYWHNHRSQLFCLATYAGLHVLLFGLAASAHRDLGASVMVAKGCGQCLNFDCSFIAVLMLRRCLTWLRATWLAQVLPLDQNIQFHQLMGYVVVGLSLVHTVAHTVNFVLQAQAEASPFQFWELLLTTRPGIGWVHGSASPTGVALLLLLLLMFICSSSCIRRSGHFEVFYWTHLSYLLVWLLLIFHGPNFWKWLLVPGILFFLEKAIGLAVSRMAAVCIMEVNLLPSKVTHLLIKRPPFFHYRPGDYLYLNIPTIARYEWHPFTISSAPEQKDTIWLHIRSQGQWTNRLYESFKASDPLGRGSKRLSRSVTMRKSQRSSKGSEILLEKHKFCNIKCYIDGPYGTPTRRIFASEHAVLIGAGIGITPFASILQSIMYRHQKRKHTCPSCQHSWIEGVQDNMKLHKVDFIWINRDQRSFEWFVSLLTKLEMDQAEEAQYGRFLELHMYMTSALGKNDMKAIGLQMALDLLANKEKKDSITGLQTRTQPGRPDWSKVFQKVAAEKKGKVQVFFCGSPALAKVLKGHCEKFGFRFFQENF
Structure (SMILES),z-score [1],composite z-score [2],z-score [3],z-score [4],z-score [5],z-score [6],z-score [7],z-score [8],z-score [9],z-score [10]
CC(C)c1ccc(NN2C(C(O)c3cccc(O)c3)C=CC3C(=O)N(c4ccccc4)C(=O)C32)cc1 (stereo not given),-0.833 (inactive),0.0523,8.05 (active),1.14 (inactive),1.5 (inactive),1.64 (inactive),-0.83,-2.01 (inactive),-5.51 (inactive),-4.13
C=C(COC)/C(=C/C[C@H](OC(=O)c1ccncc1)c1cccc(OCCO)c1)c1cc(C(=O)OC)ccc1OC,0.395 (inactive),0.132,13.5 (active),2.26 (inactive),2.48 (inactive),0.773 (inactive),-0.625,0.32 (inactive),0.00792 (inactive),-1.51
Cc1c(NC(=O)CC#N)c(=O)n(-c2ccccc2)n1C,1.47 (inactive),-0.193,-0.794 (inactive),-1.31 (inactive),-0.202 (inactive),-1.31 (inactive),2.17,-0.463 (inactive),-0.0592 (inactive),0.66
CC(C)(C)OC(=O)CC[C@]1(C(=O)N2CCCCC2)N=C(c2ccc(OCCCO)cc2)O[C@H]1c1ccccc1N=[N+]=[N-],1.66 (inactive),0.19,32.1 (active),28.8 (active),2.17 (inactive),7.7 (inactive),-0.167,-3.53 (inactive),0.976 (inactive),-1.46
Cc1cc(C)cc(N2C(=O)CS(=O)(=O)C2c2cccc([N+](=O)[O-])c2)c1 (stereo not given),0.469 (inactive),1.33,0.548 (inactive),-0.385 (inactive),0.809 (inactive),-1.48 (inactive),1.48,0.316 (inactive),0.227 (inactive),1.63
CC(C)CNC(=O)[C@@]1(c2ccc([N+](=O)[O-])cc2)CC(=O)N(CC23CC4CC(CC(C4)C2)C3)[C@@H]1c1ccc(CO)cc1,2.76 (inactive),0.227,2.75 (inactive),-0.14 (inactive),0.856 (inactive),-0.36 (inactive),0.802,-0.129 (inactive),-1.06 (inactive),0.965
O=C1O[C@H](c2ccccc2)[C@H](c2ccccc2)N2[C@H]1[C@@H](C(=O)Nc1nc3ccccc3s1)[C@]1(C(=O)Nc3ccccc31)[C@H]2c1ccc(O)cc1,-0.626 (inactive),-0.294,1.53 (inactive),2.51 (inactive),0.486 (inactive),1.69 (inactive),0.192,0.844 (inactive),0.479 (inactive),0.201
O=C1C2C=CC(C(O)c3ccc(-c4ccccc4)s3)N(n3cnnc3)C2C(=O)N1Cc1ccccc1 (stereo not given),-0.613 (inactive),0.284,2.44 (inactive),1.41 (inactive),0.605 (inactive),0.832 (inactive),0.0424,-0.547 (inactive),-0.149 (inactive),-0.918
CCCCCN1CC=CC23O[C@@H]4C=CCOC(=O)[C@@H]4[C@H]2C(=O)N(CCCO)[C@@H]3C1=O (stereo not given in full),3.22 (inactive),-0.149,-0.322 (inactive),-0.397 (inactive),0.993 (inactive),-0.501 (inactive),0.724,-0.169 (inactive),-0.724 (inactive),-1.14
COCCOC(=O)N1C(=O)[C@@]2(c3ccccc31)[C@H](c1ccc(O)cc1)N1[C@H](c3ccccc3)[C@H](c3ccccc3)OC(=O)[C@H]1[C@@H]2C(=O)N1CCc2cc(OC)c(OC)cc2C1,0.682 (inactive),-0.181,0.428 (inactive),-0.261 (inactive),0.0172 (inactive),-1 (inactive),1.55,0.343 (inactive),0.594 (inactive),1.95
COC(=O)C[C@@H]1C[C@H](C)[C@]2(O1)C(=O)N(Cc1ccccc1)c1ccc(NC(C)=O)cc12,0.442 (inactive),-0.193,1.66 (inactive),-0.0327 (inactive),0.962 (inactive),0.0822 (inactive),0.525,0.627 (inactive),-1.06 (inactive),2.27
O=C1O[C@H](c2ccccc2)[C@H](c2ccccc2)N2[C@H]1[C@@H](C(=O)O)[C@]1(C(=O)Nc3ccc(C#CC4=CCCCC4)cc31)[C@H]2c1ccc(OCCO)cc1,-0.915 (inactive),0.167,0.381 (inactive),-0.97 (inactive),-9.89 (active),-0.969 (inactive),0.333,1.19 (inactive),-0.768 (inactive),1.37
COCC(=C=CC[C@H](O)c1ccc(OCCO)cc1)C[C@H](O)c1cc(Cl)cc(Cl)c1O,1.37 (inactive),0.155,10.3 (active),2.44 (inactive),-2.64 (inactive),-0.162 (inactive),0.175,-2.99 (inactive),-1.12 (inactive),-3.26
C=C(CCCC)C(=O)CC[C@H](OC(=O)c1cccnc1)c1cccc(OCCO)c1,-0.03 (inactive),-0.147,20.7 (active),4.33 (inactive),1.83 (inactive),1.19 (inactive),0.0701,-0.372 (inactive),-0.417 (inactive),-2.11
[N-]=[N+]=Nc1ccccc1[C@H]1OC(c2ccc(OCCCO)cc2)=N[C@@]1(CCS(=O)(=O)c1ccccc1)C(=O)O,0.671 (inactive),0.373,31.2 (active),24.9 (active),1.32 (inactive),4.75 (inactive),-0.351,-2.11 (inactive),0.851 (inactive),-0.73
Cc1ccc([C@H]2[C@H](C(=O)O)[C@H](Sc3ccccc3)[C@@H](C(C)C)N2S(=O)(=O)c2ccc(C)cc2)cc1,-1.51 (inactive),-0.0675,1.09 (inactive),0.456 (inactive),-0.922 (inactive),0.781 (inactive),-0.137,1.01 (inactive),0.349 (inactive),1.16
CCOC(=O)C1=CC[C@@H](c2ccccc2Cl)N(S(=O)(=O)c2ccc(C)cc2)C1,0.0023 (inactive),0.276,4.85 (inactive),-0.477 (inactive),-0.981 (inactive),-1.69 (inactive),0.676,0.358 (inactive),-0.832 (inactive),-0.93
COCCOC(=O)N1C(=O)[C@@]2(c3ccccc31)[C@H](C(=O)Nc1nc3ccccc3s1)[C@H]1C(=O)O[C@H](c3ccccc3)[C@H](c3ccccc3)N1[C@@H]2c1ccc(OCCO)cc1,0.258 (inactive),0.258,4.45 (inactive),1.76 (inactive),0.505 (inactive),1.63 (inactive),0.44,-0.207 (inactive),0.842 (inactive),2.22
C[C@]1(C(=O)NCc2ccccc2)c2ccccc2C(=O)N(Cc2cc(F)cc(C(F)(F)F)c2)[C@H]1c1ccc(CO)cc1,0.537 (inactive),-0.101,5.2 (inactive),1.01 (inactive),1.12 (inactive),0.38 (inactive),-0.239,-1.29 (inactive),0.26 (inactive),-0.151
Cc1cc(C)c(C(O)C2C=CC3C(=O)N(C)C(=O)C3N2Nc2ccccc2)c(C)c1 (stereo not given),-1.52 (inactive),1.5,0.277 (inactive),0.519 (inactive),-0.168 (inactive),1.03 (inactive),-0.858,-0.802 (inactive),-3.6 (inactive),-1.96
COc1cc(CO)ccc1OC(C)=O,1.48 (inactive),-0.157,-0.92 (inactive),-1.73 (inactive),-0.798 (inactive),-2.47 (inactive),1.03,-4.55 (inactive),-1.36 (inactive),-0.667
COC(=O)c1ccc(C23CC2(C(NP(=O)(c2ccccc2)c2ccccc2)c2ccccc2)C3)cc1 (stereo not given),-0.402 (inactive),1.08,7.74 (inactive),0.191 (inactive),-0.279 (inactive),-1.02 (inactive),1.36,-0.489 (inactive),-0.652 (inactive),-4.37
[N-]=[N+]=NCc1ccccc1C[C@@]1(C(=O)NCC(O)CO)N=C(c2ccc(OCCCO)cc2)O[C@@H]1c1ccccc1CN=[N+]=[N-] (stereo not given in full),0.19 (inactive),0.455,27.4 (active),14.6 (active),0.029 (inactive),2.24 (inactive),-0.324,0.266 (inactive),1.54 (inactive),2.31
O=C(OCCF)C1=CCC(c2cccc(Cl)c2)O1 (stereo not given),0.562 (inactive),-0.378,16.4 (active),0.0666 (inactive),-0.628 (inactive),-1.21 (inactive),0.543,-0.0482 (inactive),0.842 (inactive),0.382
O=C1O[C@@H](c2ccccc2)[C@@H](c2ccccc2)N2[C@@H](c3ccc(O)cc3)[C@]3(C(=O)Nc4ccc(C#CC5(O)CCCCCC5)cc43)[C@@H](C(=O)N3CCCCCCC3)[C@H]12,0.489 (inactive),2.77,1.32 (inactive),0.836 (inactive),1.17 (inactive),0.564 (inactive),0.181,1.1 (inactive),1.09 (inactive),0.682
C=C[C@@H](COC(C)=O)N(Cc1ccccc1[N+](=O)[O-])S(=O)(=O)c1ccc(Br)cc1,1.43 (inactive),-0.339,2.44 (inactive),-0.407 (inactive),-0.885 (inactive),-0.709 (inactive),3.16,-4.3 (inactive),-0.628 (inactive),-1.98

# — PubChem BioAssay
